This is an account of results in PubChem BioAssay (NCATS).

Assay [1] addresses Methanococcus maripaludis chaperonin (MmCpn) (UniProt Q6LX38). The experiment in a line: High-Throughput Screening for Modulators of Cytosolic Chaperonin Activity: MmCpn Primary Screen (AID 488978).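 Note: 50 nM MmCpn enzyme hydrolysing 30 µM ATP at 37 °C; 0% is about no effect.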 The method, boiled down: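 Measures ATPase turnover of the M. maripaludis chaperonin (50 nM final) against 30 uM ATP over 10 min at 37C, with compound added 5 min beforehand at room temperature. ADP is quantified by HTRF immunodetection.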

Assay [2] has as its target Transient receptor potential cation channel subfamily V member 1 (Homo sapiens) (UniProt Q8NER1). As to the kind of experiment: HTS Assay for Compounds that Act as Enhancers of the Vanilloid Receptor 1 (AID 488979). Note: 0% is about no effect. In outline:
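TRPV1-expressing cells loaded with Fluo-8 calcium dye; compounds added and calcium influx read kinetically for 3 min (agonist phase), then capsaicin at EC20 added and read 2 min more for enhancement. Fluorescence ex 480/em 520 nm.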

The target of assay [3] is Thyrotropin receptor (Homo sapiens) (UniProt P16473). The experiment in a line: qHTS Assay for Antagonists of the Thyroid Stimulating Hormone Receptor (AID 488980). Note: series mostly up to about 58 µM; 0% is about no effect. The method, boiled down:
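Cells expressing human TSHR (HEK293) are dispensed in HBSS/HEPES containing 70 uM RO 20-1724, compound is added, then TSH at EC80 (4 nM final). Antibody in lysis buffer follows, 30 minutes at room temperature before HTRF detection.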

Assay [4] addresses D(1A) dopamine receptor (Homo sapiens) (UniProt P21728). As to the kind of experiment: HTS Assay for Allosteric Agonists of the Human D1 Dopamine Receptor: Primary Screen for Agonists (AID 488981). Note: 0% is about no effect. In outline:
(§1)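 Tetracycline-induced HEK293 T-REx cells force-coupled to calcium signalling were incubated overnight at 30 C and dye-loaded at room temperature. Calcium flux over 180 s after compound addition flagged agonists; a further 180 s read after EC20 dopamine flagged potentiators.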

Assay [5] has as its target ATP-dependent 6-phosphofructokinase (Trypanosoma brucei brucei) (UniProt O15648). The experiment in a line: qHTS Assay to Find Inhibitors of T. brucei phosphofructokinase: hit validation (AID 492961).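 Note: luminescence reports ADP formed as PFK phosphorylates fructose-6-phosphate with ATP; series mostly up to about 51 µM; % is set by controls: 0 for no effect and ±100 for the full control effect.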 The method, boiled down:
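PFK 1.25 nM, F6P 0.5 mM, ATP 0.1 mM, MgCl2 5 mM, 0.1 M TEA pH 8.0, Tween20 0.01%, BSA 0.1%; 45 min RT. ADP-Glo two-step detection, luminescence. qHTS titration; curve fitting with curve-class categorization.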

Assay [6] in a line: Validation screen for small molecules that induce genotoxicity in human embryonic kidney (HEK293T) cells expressing luciferase-tagged ELG1 (AID 493106). Note: 0% is about no effect. The method, boiled down: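 ELG1-luciferase reporter readout (ONE-Glo, 30 min, room temperature) after 16 hr compound treatment at 37 °C of HEK293T cells at 2,000 per well. Rising luminescence flags genotoxic stress.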
Assay [7] has as its target Thyrotropin-releasing hormone receptor (Homo sapiens) (UniProt P34981). The experiment in a line: qHTS for Small Molecule Agonists and Allosteric Enhancers of Human TRH Receptor: Validation Screen for Agonists (AID 493127;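 active = calcium activation more than 3 SD above the typical response in the agonist read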;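 note: intracellular calcium rise by fluo-8 fluorescence before TRH EC20 addition; 0% is about no effect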). The following applies: TRH receptor agonist cell assay; at 2 µM; stronger effect = higher value. In outline:
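Compound-evoked intracellular calcium release in fluo-8-loaded TRHR cells, read kinetically on FDSS (Ex 480/Em 530, 1 s/cycle) after 23 nL pintool transfer. Agonist phase preceded 10 nM TRH EC20 addition.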
In general terms: In qHTS, concentration-response curves come from the screen itself.

The nature of assay [8]: Nrf2 qHTS screen for inhibitors: Validation (AID 493153; active = well fitted inhibition curve with a large enough effect in the main read-out, with a control signal flat, not every such curve was filed as active). The following applies: Potency: luciferase luminescence; viability change: measured here: cytotoxicity max response. The method, boiled down:
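Concentration-response on A549 ARE_Fluc reporter cells exposed 18-24 h at 37 C, 5% CO2. Cytotoxicity read first by CellTiter-Fluor fluorescence (Ex 405/Em 525), then Nrf2 inhibition by BugLite luminescence after 15 min.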

Assay [9] can be described thus: qHTS for Inhibitors of Cell Surface uPA Generation: Validation Assay (AID 493164).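 Note: RAW 264.7 macrophage cells exposed to compound for 18 h; 0% is about no effect.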 In outline:
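ATP-Lite luminescence read-out: ATP remains high when uPA activity-dependent LF translocation into the cytoplasm is blocked. RAW 264.7 cells, 18 h compound exposure at 37 C; 7-point titration, 2.45 nM to 38.3 uM final.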

Assay [10] has as its target Galactokinase (Homo sapiens) (UniProt P51570). The experiment in a line: qHTS Validation Assay for Inhibitors of Human Galactokinase (GALK) (AID 493189). Note: 0% is about no effect. In outline: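 Compounds were pin-transferred into ATP buffer, then GALK-galactose mix was added (final 5 nM enzyme, 100 uM galactose, 35 uM ATP). After 1 h at room temperature, remaining ATP was measured luminescently.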

The nature of assay [11]: Validation screen for small molecules that induce DNA re-replication in SW480 colon adenocarcinoma cells (AID 504364). Note: 0% is about no effect. The method, boiled down:
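Image-based DNA content read-out: Hoechst stain 40 min, total nuclear fluorescence intensity (ex 405 nm, em 500-530 nm) after 48 h compound exposure of 250 SW480 cells/well at 37 C, 5% CO2, versus DMSO vehicle.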

The target of assay [12] is Phosphoglycerate kinase, glycosomal (Trypanosoma brucei brucei) (UniProt P07378). As to the kind of experiment: qHTS Validation Assay to Find Inhibitors of Phosphoglycerate Kinase (AID 504547).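 Note: control wells lack PGK and mark full inhibition.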 In outline: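 In TEA buffer (100mM, pH 7.6) containing 5mM MgCl2 and 0.01% Tween-20, the GAPDH-coupled PGK reaction proceeded for 60 minutes at room temperature before a single luminescence reading using Kinase-Glo Plus.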
Chain of Phosphoglycerate kinase, glycosomal (Trypanosoma brucei brucei) (P07378 whole entry, looked up): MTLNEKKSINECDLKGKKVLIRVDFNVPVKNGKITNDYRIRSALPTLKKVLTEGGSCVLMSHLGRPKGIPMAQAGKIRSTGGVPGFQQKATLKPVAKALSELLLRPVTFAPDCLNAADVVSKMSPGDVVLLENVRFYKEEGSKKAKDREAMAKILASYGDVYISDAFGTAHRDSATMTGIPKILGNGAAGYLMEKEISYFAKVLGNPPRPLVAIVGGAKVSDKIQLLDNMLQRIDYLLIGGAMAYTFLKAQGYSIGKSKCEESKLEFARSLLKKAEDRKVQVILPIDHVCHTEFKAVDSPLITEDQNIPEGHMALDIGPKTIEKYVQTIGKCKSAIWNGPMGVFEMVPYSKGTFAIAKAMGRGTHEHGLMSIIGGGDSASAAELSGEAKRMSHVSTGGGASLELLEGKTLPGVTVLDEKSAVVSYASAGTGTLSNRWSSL

The target in assay [13] is Ubiquitin carboxyl-terminal hydrolase 1 (Homo sapiens) (UniProt O94782). As to the kind of experiment: Inhibitors of USP1/UAF1: Pilot qHTS (AID 504865). Note: nearly all actives have a fitted effect of over 35% in size. Note: potency is the fitted concentration of half-maximal effect. In outline:
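Kinetic fluorescence assay: 1nM USP1/UAF1, 15 min compound preincubation, then 150nM Ub-Rho; 480/540 nm.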

Assay [14] can be described thus: qHTS for Inhibitors of ATXN expression: Validation of Cytotoxic Assay (AID 588349). Note: % is set by controls: 0 for no effect and ±100 for the full control effect. In outline:
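Cytotoxicity counter-screen: ATP-based luminescent viability (CellTiter Glo) after 72 hr exposure of HEK293 cells to a compound titration at 37 degrees C.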

The target in assay [15] is D(1A) dopamine receptor (Homo sapiens) (UniProt P21728). As to the kind of experiment: HTS Assay for Allosteric Agonists of the Human D1 Dopamine Receptor: Primary Screen for Potentiators (AID 488982). Note: 0% is about no effect. The method, boiled down:
as §1

Assay [16] deals with ATPase family AAA domain-containing protein 5 (Homo sapiens) (UniProt Q96QE3). As to the kind of experiment: Validation screen for small molecules that inhibit ELG1-dependent DNA repair in human embryonic kidney (HEK293T) cells expressing luciferase-tagged ELG1 (AID 493107).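 Note: series mostly up to about 46 µM; % is set by controls: 0 for no effect and ±100 for the full control effect; inhibitors lower the ELG1-luciferase luminescence signal; nearly all actives have a fitted effect of over 70% in size.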 In outline: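 Luciferase read-out, ONE-Glo, 30 min at room temperature, follows 16 h co-exposure at 37 C of compound and the DNA-damaging agent 5-fluorouridine. Cells: HEK293T with ELG1-luciferase fusion, 2,000 per well, DMSO as vehicle.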

Assay [17] deals with phosphoglycerate mutase (Leishmania major) (UniProt Q4Q090). As to the kind of experiment: qHTS Validation Assay to Find Inhibitors of Phosphoglycerate Mutase (AID 504548). Note: series mostly up to about 58 µM; % is set by controls: 0 for no effect and ±100 for the full control effect. The following applies: Potency: inhibition qHTS. In outline: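 Lm PGAM 1.25nM final; 100 mM TEA pH 7.6, 5 mM MgCl2, 0.01% Tween-20; 45 min RT; Kinase-GloPlus, 10 min; end-point luminescence. Enzyme-free wells as negative controls.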
Chain of phosphoglycerate mutase (Leishmania major) (Q4Q090 1-553): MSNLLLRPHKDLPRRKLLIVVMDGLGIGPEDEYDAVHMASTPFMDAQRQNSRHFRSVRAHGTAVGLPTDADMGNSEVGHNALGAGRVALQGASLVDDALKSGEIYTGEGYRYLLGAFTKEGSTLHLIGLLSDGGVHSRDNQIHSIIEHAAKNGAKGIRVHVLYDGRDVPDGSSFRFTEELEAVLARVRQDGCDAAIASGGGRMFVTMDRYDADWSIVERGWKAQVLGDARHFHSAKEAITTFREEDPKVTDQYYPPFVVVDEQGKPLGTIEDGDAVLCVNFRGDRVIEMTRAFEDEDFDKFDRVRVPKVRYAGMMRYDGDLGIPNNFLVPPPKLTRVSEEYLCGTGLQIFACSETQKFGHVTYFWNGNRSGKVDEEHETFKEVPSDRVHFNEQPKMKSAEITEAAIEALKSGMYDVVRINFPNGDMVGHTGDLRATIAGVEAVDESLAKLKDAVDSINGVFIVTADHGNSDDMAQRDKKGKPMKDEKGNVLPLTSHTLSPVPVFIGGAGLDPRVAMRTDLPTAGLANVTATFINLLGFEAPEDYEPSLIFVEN

The target of assay [18] is D(1A) dopamine receptor (Homo sapiens) (UniProt P21728). As to the kind of experiment: HTS Assay for Allosteric Agonists of the Human D1 Dopamine Receptor: Primary Screen for Antagonists (AID 488983).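 Note: calcium flux response to an EC80 dopamine challenge measured with no-wash dye; nearly all actives have a fitted effect of over 65% in size.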 Note: potency is the fitted concentration of half-maximal effect. The method, boiled down:
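Calcium-flux read-out in inducible HEK293 T-REx cells expressing D1, dye-loaded 30–90 min at room temperature. Kinetic reads: 180 s after compound (agonist phase), then 180 s after an EC80 dopamine challenge.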

Assay [19] concerns the target Peptidyl-prolyl cis-trans isomerase NIMA-interacting 1 (Homo sapiens) (UniProt Q13526). As to the kind of experiment: qHTS Validation Assay to Find Inhibitors of Pin1 (AID 504536; active = well fitted inhibition curve with a large enough effect in the polarisation, with a control signal flat, not every such curve was filed as active; the % refers to the polarisation;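 note: 0% = full Pin1 enzyme wells and -100% = no-enzyme wells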). In outline:
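Fluorescence polarization competition: compounds (titration) displace HiFluor-488-labeled Pin1-1b peptide from Pin1 (0.3 uM final) in pH 7.5 HEPES buffer with DTT, 10 min at room temperature; %Activity normalized to no-enzyme wells, curves fitted.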

Results filed as inconclusive are left out. Activity calls are given as the source filed them. Unless noted, calls come from the whole dose curve; as a rule, active = well fitted curve in the direction sought with a large enough effect; inconclusive = small, poorly fitted or top-dose-only effect, or another doubt; inactive = no such curve, though single readings can be large; an effect the other way counts as inactive or inconclusive.

Chain of Peptidyl-prolyl cis-trans isomerase NIMA-interacting 1 (Homo sapiens) (Q13526 whole entry, looked up): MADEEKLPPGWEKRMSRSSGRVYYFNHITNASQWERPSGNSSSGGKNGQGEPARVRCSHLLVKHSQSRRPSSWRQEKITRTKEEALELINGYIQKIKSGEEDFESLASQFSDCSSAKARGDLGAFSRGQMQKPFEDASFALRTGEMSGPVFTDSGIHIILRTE
Chain of D(1A) dopamine receptor (Homo sapiens) (P21728 whole entry, looked up): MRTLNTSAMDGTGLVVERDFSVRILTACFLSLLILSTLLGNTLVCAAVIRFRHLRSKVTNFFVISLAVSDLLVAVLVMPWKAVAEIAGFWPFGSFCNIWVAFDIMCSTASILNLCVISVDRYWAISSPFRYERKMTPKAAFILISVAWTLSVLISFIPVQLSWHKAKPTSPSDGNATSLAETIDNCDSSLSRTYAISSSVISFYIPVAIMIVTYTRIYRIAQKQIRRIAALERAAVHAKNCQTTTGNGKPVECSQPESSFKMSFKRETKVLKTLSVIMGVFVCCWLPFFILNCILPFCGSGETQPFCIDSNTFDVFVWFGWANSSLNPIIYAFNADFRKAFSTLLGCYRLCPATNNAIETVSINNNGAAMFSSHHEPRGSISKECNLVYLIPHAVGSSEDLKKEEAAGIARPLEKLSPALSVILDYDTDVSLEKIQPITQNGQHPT
Chain of Thyrotropin-releasing hormone receptor (Homo sapiens) (P34981 whole entry, looked up): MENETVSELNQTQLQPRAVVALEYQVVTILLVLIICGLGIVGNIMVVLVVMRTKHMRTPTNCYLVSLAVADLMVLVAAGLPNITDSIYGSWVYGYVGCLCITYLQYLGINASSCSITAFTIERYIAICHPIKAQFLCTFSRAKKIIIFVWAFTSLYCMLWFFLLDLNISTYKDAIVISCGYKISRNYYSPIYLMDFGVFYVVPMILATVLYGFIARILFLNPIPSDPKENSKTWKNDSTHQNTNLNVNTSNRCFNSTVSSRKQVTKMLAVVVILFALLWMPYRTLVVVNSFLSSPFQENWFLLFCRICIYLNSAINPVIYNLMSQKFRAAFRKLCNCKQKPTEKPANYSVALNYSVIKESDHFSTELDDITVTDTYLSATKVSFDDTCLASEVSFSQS
Chain of Ubiquitin carboxyl-terminal hydrolase 1 (Homo sapiens) (O94782 whole entry, looked up): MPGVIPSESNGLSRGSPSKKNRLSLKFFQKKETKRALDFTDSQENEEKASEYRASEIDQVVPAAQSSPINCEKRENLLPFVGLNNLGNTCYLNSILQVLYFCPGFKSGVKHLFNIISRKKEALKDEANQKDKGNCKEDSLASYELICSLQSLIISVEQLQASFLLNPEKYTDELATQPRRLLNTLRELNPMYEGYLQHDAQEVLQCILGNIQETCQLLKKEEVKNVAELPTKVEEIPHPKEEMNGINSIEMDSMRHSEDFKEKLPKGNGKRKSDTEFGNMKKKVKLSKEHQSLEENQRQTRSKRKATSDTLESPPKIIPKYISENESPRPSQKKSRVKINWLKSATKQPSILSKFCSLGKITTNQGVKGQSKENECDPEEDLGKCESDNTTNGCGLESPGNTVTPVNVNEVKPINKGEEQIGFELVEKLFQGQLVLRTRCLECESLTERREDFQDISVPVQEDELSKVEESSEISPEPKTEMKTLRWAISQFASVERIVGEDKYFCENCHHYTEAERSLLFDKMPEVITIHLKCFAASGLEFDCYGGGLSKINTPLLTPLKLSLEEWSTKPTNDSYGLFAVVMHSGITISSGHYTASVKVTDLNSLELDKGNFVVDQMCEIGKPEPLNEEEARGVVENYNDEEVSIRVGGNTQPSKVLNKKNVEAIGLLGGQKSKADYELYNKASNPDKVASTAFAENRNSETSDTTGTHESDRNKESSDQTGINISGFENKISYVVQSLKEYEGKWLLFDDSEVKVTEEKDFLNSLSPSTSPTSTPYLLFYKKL
Chain of Transient receptor potential cation channel subfamily V member 1 (Homo sapiens) (Q8NER1 whole entry, looked up): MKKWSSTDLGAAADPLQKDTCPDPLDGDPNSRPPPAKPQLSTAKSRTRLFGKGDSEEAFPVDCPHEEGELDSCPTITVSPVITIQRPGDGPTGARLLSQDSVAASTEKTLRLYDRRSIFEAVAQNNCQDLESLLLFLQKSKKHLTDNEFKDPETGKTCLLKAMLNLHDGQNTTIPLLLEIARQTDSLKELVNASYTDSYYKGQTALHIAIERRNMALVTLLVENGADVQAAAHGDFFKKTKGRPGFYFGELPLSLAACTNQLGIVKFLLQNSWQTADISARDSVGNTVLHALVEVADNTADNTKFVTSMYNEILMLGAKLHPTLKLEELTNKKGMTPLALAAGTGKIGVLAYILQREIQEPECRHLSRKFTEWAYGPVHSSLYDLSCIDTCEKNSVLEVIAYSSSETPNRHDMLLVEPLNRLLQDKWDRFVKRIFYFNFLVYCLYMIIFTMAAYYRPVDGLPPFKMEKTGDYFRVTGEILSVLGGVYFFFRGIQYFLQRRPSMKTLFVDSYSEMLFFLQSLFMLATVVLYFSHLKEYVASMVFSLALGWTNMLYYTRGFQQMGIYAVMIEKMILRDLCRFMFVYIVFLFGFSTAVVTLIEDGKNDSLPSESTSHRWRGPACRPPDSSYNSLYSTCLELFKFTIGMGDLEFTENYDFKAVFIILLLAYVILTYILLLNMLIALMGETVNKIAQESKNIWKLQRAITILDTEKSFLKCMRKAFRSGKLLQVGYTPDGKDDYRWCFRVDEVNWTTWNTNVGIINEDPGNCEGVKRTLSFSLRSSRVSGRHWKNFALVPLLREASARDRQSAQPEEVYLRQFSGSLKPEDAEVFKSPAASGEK
Chain of Galactokinase (Homo sapiens) (P51570 whole entry, looked up): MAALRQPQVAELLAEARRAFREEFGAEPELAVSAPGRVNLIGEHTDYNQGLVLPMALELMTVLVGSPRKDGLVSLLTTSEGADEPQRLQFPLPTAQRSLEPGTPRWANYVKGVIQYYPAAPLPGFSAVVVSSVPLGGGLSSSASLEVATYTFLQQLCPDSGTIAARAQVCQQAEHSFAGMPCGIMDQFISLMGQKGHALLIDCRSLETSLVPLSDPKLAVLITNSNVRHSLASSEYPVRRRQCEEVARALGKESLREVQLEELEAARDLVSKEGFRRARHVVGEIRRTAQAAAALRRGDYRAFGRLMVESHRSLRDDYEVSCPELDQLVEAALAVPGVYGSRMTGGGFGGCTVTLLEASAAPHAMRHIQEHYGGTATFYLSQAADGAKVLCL
Chain of Thyrotropin receptor (Homo sapiens) (P16473 whole entry, looked up): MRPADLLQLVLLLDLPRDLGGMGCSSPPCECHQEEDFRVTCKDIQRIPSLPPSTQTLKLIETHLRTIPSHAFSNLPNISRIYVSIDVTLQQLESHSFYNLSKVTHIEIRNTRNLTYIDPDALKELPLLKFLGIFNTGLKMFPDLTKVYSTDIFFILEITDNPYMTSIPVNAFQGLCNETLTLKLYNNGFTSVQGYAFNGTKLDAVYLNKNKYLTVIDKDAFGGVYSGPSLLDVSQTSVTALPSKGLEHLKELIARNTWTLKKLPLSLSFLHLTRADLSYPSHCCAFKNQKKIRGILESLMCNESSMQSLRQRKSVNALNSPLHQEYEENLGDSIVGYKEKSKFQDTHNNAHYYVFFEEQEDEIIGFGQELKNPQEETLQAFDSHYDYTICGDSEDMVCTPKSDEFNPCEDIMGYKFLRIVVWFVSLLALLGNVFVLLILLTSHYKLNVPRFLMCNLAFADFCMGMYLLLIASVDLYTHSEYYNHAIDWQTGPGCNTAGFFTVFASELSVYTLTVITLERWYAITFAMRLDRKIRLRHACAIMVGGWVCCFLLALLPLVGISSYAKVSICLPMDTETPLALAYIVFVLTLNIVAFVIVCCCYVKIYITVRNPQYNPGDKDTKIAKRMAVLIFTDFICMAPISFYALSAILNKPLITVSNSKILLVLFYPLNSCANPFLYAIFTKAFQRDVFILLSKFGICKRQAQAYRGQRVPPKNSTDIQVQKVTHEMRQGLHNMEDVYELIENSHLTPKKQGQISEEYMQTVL

As for `O=C(O)/C=C/C(O)c1ccc(Cl)cc1` (stereo not drawn), the compound was called inactive in assay [1], in assay [2], in assay [3], in assay [5] and in assay [9]. The Potency result in assay [4], in [6], in [8], in assay [10], in assay [11] and in assay [12] was “inactive” in each case. The Potency result in assay [13] and in [14] was “inactive” in each case. In addition, the activation in [7] is 0.125% (inactive). This compound returned a viability change in [8] of 2.66%.
`OCC1O[C@H](O)C(Cl)C(O)C1O` (stereo partly drawn): the compound was called inactive in assay [1], in [2], in assay [3] and in assay [9]. The Potency entry in assay [4], in [15], in [6], in assay [16], in [8] and in assay [10] was “inactive” in each case. Besides, the Potency result in [11], in [12], in assay [17], in assay [13] and in assay [14] was “inactive” in each case. The activation in assay [7] was 0.688% (inactive). The compound further displayed a viability change in assay [8] of 4.21%.
For `Ic1ccc(N2CCN(Cc3c[nH]c4ncccc34)CC2)cc1`, the compound was called inactive in assay [1], in assay [2] and in assay [3]. For the same compound, the Potency result in assay [4], in assay [15], in [18], in assay [6], in assay [10] and in assay [11] was “inactive” each time. Further, the Potency entry in assay [12] and in assay [17] was “inactive” throughout. In addition, in assay [7], the activation was 3.5% (inactive). In addition, the Potency in assay [13] was 50.1 µM (active).
In the case of `CCCn1c(=O)c2[nH]c(-c3ccc(OCC(=O)NCCN)cc3)nc2n(CCC)c1=O`, the call in assay [1], in assay [2], in [3] and in assay [9] was inactive. Further, the Potency entry in assay [4], in assay [15], in assay [6], in assay [8], in assay [10] and in assay [11] was “inactive” in each case. Besides, the Potency result in assay [19], in assay [12], in assay [17] and in [13] was “inactive” each time. Further, in assay [7], the activation was 0.688% (inactive). Also, in [8], the viability change worked out at 10.5%.
For the compound `O=C(O)CC1CCCc2ccccc2C1O` (stereo not drawn), the compound was called inactive in [1], in assay [2], in assay [3] and in assay [9]. Also, the Potency result in [4], in [15], in assay [6], in [16], in assay [8] and in [10] was “inactive” each time. The Potency entry in [11], in assay [19], in assay [12], in assay [17], in [13] and in assay [14] was “inactive” in each case. For the same compound, in [7], the activation was 0.625% (inactive). In [8], this compound returned a viability change of 2.15%.
For `NC(=O)C(=O)O`, the outcome in assay [1], in [2] and in assay [3] was inactive. In addition, the Potency result in assay [4], in assay [15], in [18], in assay [6], in assay [10] and in [11] was “inactive” each time. In addition, the Potency result in assay [19], in [12], in [17], in [13] and in assay [14] was “inactive” throughout. Also, in assay [7], the activation was 1% (inactive).
Consider `O=c1[nH]c2cc(Cl)c(Cl)cc2[nH]c1=O`, for which the outcome in [1], in [2], in assay [3] and in assay [9] was inactive. The Potency result in assay [4], in [15], in [8], in assay [10], in assay [11] and in assay [19] was “inactive” each time. Moreover, the Potency entry in assay [12], in assay [17], in assay [13] and in assay [14] was “inactive” in each case. Further, the activation in assay [7] is 0.75% (inactive). The compound further came in with a viability change in [8] of 9.5%.
Turning to `CN=c1nc(-c2ccccc2)n(-c2ccccc2)s1`, the compound was classed as inactive in [1], in assay [2], in assay [3] and in assay [9]. The Potency entry in assay [4], in [15], in [10], in assay [11], in assay [19] and in assay [12] was “inactive” each time. In addition, the Potency result in assay [13] was “inactive”. In addition, in assay [18], the Potency is 11.2 µM (active). Also, in assay [7], the activation was 13% (inactive).
